The structures appear in SMILES notation. Inconclusive results are not listed. Unmarked numbers belong to inactive results. Active and inactive are the calls of the source. Unless noted, calls come from the whole dose curve; as a rule, active = well fitted curve in the direction sought with a large enough effect in the repeat runs; inconclusive = weak or mixed curves; inactive = no such curve, though single readings can be large; an effect the other way counts as inactive or inconclusive.

The nature of experiment [1]: qHTS assay to identify aromatase inhibitors - cell viability counter screen (AID 743084).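 Note: cells stimulated with testosterone during compound exposure; nearly all actives have a fitted effect of over 55% in size.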 Note: potency is the fitted concentration of half-maximal effect. A general note: In qHTS, concentration-response curves come from the screen itself.
Experiment [2] deals with Aryl hydrocarbon receptor (Homo sapiens) (UniProt P35869). The experiment is described as follows: qHTS assay to identify small molecule that activate the aryl hydrocarbon receptor (AhR) signaling pathway (AID 743085).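 For activation: HG2L7.5c1 human HepG2 liver cells with stably integrated DRE-driven firefly reporter; series mostly up to about 70 µM.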 Note: nearly all actives have a fitted effect of over 15% in size. Note: potency is the fitted concentration of half-maximal effect. In short, it runs like this:
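Steps: seed HepG2-AhR-luc cells; allow 5 h at 37C; pin-transfer test compound or vehicle; incubate 24 h at 37C; add viability dye (30 min, 37C) and read fluorescence; add luciferase substrate (30 min, RT) and read luminescence.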

Experiment [3] can be described thus: qHTS assay to identify small molecule that activate the aryl hydrocarbon receptor (AhR) signaling pathway - cell viability counter screen (AID 743086). Note: nearly all actives have a fitted effect of over 45% in size. Note: potency is the fitted concentration of half-maximal effect. Summed up: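 HepG2-AhR-luc (HG2L7.5c1) cells, 4000/well, treated 24 h at 37 C with compound; viability measured as CellTiter-Fluor fluorescence after 30 min in the same wells as the luciferase read.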
Experiment [4] deals with Peroxisome proliferator-activated receptor gamma (Homo sapiens) (UniProt P37231). Put plainly: qHTS assay to identify small molecule agonists of the peroxisome proliferator-activated receptor gamma (PPARg) signaling pathway (AID 743094; active = well fitted activation curve with a large enough effect in the signal ratio in the repeat runs, not every such curve was filed as active; the % refers to the signal ratio). Summed up:
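GeneBLAzer PPARg UAS-bla HEK293H cells carrying a stably integrated beta-lactamase reporter were pre-incubated 5 h at 37C, then exposed to compounds in DMSO for 17 h at 37C; LiveBLAzer B/G FRET substrate was added for 1 h at room temperature and fluorescence read.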

Experiment [5] can be described thus: qHTS assay to identify small molecule phospholipidosis (PLD) inducers (AID 1259344; active = well fitted curve in the direction sought with a large enough effect; an effect the other way counts as inactive or inconclusive; note: potency is the fitted concentration of half-maximal effect). In short, it runs like this:
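HepG2 cells, 900/well, treated with compound plus LipidTOX Red for 24 h at 37 C; amiodarone positive and DMSO negative controls. Fixed with paraformaldehyde/Hoechst, then high-content imaging scored LipidTOX pit count and integrated intensity per well and per cell.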

The target of experiment [6] is Nuclear receptor subfamily 1 group I member 2 (Rattus norvegicus) (UniProt Q9R1A7). Put plainly: Rat pregnane X receptor (rPXR) activation by small molecules, qHTS assay (AID 1346983). Note: nearly all actives have a fitted effect of over 20% in size. Note: potency is the fitted concentration of half-maximal effect. As to conditions: rPXR luciferase reporter cells, One-Glo luminescence, 24 h; max activation: active compounds read high. Summed up: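 Cell-based rPXR activation assay: rPXR cells, 2,000 per well, rested 5hr at 37 C, then exposed to compounds in DMSO for 24 hr at 37 C. Luciferase activity read by One-Glo luminescence after 30 min at room temperature.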

Experiment [7] concerns the target Nuclear receptor subfamily 1 group I member 2 (Homo sapiens) (UniProt O75469). The experiment is described as follows: Human pregnane X receptor (PXR) activation by small molecules, qHTS assay (AID 1346985). Note: nearly all actives have a fitted effect of over 40% in size. Note: potency is the fitted concentration of half-maximal effect. In short, it runs like this:
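DPX-2 cells (HepG2 co-transfected with a PXR response element and a CYP3A4-promoter luciferase construct) were seeded at 2,000 per well, rested 5 hr at 37C, then exposed to DMSO-dissolved compounds for 24 hr. Activation was read as luciferase luminescence.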

Experiment [8] shares this target. The experiment is described as follows: CYP3A4 induction through human pregnane X receptor (PXR) by small molecules, qHTS assay (AID 1346984). Note: nearly all actives have a fitted effect of over 40% in size. Note: potency is the fitted concentration of half-maximal effect. Summed up:
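DPX-2 cells (HepG2 co-transfected with PXR and CYP3A4 promoter-luciferase) treated with compounds 24 h at 37C; luciferin-IPA CYP3A4 substrate 3uM final added for 3 h, then One-Glo; luminescence read. qHTS format.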
% is set by controls: 0 for no effect and ±100 for the full control effect.

Sequence of Nuclear receptor subfamily 1 group I member 2 (Rattus norvegicus) (Q9R1A7 whole entry, looked up): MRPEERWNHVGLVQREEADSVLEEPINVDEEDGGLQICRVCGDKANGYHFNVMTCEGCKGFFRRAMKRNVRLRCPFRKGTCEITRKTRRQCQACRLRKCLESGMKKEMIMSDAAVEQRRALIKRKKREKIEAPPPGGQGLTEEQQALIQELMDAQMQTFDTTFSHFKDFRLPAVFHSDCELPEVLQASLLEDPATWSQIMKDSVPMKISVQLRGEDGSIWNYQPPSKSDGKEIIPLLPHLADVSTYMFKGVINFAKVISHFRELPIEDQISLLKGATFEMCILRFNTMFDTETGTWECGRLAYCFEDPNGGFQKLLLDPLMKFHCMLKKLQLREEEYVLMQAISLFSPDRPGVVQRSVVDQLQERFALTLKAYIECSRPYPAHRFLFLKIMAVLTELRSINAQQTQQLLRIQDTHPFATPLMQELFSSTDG
Sequence of Aryl hydrocarbon receptor (Homo sapiens) (P35869 whole entry, looked up): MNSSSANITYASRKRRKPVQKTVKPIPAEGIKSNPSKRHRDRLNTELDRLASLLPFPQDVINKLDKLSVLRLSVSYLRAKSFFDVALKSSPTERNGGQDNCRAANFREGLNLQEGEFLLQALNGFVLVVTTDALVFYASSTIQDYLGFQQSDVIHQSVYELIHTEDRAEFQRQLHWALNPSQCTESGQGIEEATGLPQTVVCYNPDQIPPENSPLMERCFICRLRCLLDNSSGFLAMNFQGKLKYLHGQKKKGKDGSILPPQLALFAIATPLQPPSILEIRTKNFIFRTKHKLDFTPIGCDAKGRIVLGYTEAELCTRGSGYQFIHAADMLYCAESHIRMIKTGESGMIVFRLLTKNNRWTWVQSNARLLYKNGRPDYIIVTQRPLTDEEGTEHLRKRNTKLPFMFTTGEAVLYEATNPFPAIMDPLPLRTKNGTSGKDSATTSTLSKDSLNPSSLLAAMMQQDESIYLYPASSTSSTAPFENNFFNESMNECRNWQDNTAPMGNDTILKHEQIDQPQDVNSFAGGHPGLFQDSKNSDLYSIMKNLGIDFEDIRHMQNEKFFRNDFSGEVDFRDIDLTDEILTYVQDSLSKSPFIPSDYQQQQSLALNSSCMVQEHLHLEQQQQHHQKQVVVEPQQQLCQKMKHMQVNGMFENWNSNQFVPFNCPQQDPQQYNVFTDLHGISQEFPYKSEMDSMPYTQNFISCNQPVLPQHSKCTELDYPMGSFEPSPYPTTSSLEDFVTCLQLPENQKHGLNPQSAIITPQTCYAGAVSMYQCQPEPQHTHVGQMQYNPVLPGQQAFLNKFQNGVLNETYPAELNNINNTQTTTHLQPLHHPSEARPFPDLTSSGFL
Sequence of Peroxisome proliferator-activated receptor gamma (Homo sapiens) (P37231 whole entry, looked up): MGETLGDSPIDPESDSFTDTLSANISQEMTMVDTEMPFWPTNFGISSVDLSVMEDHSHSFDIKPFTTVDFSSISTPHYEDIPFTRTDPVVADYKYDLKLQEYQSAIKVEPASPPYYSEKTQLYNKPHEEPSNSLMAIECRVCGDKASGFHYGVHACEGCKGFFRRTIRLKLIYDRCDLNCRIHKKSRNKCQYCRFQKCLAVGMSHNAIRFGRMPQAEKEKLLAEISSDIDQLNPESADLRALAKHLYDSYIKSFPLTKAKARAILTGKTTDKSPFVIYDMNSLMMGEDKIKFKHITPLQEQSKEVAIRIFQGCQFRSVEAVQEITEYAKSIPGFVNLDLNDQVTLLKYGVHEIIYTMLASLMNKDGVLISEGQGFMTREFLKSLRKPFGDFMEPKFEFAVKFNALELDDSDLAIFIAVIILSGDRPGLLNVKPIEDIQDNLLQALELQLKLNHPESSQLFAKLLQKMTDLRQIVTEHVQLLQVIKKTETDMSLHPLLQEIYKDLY

Take `O=C(O)[C@H](CC(=O)N1C[C@H]2CCCC[C@H]2C1)Cc1ccccc1`: the Potency entry in experiment [1], in experiment [2], in experiment [3], in experiment [4] and in experiment [5] was “inactive” each time. Also, the max activation in experiment [6] is -2.62%.
Take `Cc1cc(C(=O)NNCc2ccccc2)no1`: the Potency result in experiment [1], in experiment [3], in experiment [4], in experiment [5] and in experiment [7] was “inactive” in each case. For the same compound, in experiment [6], the max activation is -1.39%.
Regarding `COc1ccc2c(=O)c(C)c(-c3ccccc3)oc2c1CN(C)C`, the Potency entry in experiment [1], in experiment [4] and in experiment [5] was “inactive” throughout. Besides, the Potency in experiment [2] was 11.9 µM (active). Besides, the max activation in experiment [6] is -1.96%.
In the case of `O=C1c2ccccc2C(=O)C1c1ccc(Cl)cc1`, the Potency result in experiment [1], in experiment [3], in experiment [4], in experiment [5] and in experiment [7] was “inactive” in each case. The max activation in experiment [6] was -2.83%.
As to `CCOC(=O)c1c[nH]c2cc(OCC(C)C)c(OCC(C)C)cc2c1=O`, the Potency entry in experiment [1], in experiment [3], in experiment [4], in experiment [5] and in experiment [7] was “inactive” each time. For the same compound, the max activation in experiment [6] was -0.745%.
As to `CN1C(=O)CN2CCc3ccccc3C2c2cc(Cl)ccc21` (stereo not drawn), the Potency result in experiment [1], in experiment [3], in experiment [4] and in experiment [5] was “inactive” each time. Moreover, the Potency was 4.73 µM (active) in experiment [2], 3.16 µM (active) in experiment [8] and 22.4 µM (active) in experiment [7].
`O=C1/C(=C\c2cccs2)CCC/C1=C\c1cccs1`: the Potency was 23.7 µM (active) in experiment [2], 11.9 µM (active) in experiment [3] and 7.08 µM (active) in experiment [6]. Also, the Potency result in experiment [5] is “inactive”.
For the compound `COC(=O)C1=C(C#N)NC(C)=C(C(=O)OC(C)C)C1c1cccc([N+](=O)[O-])c1` (stereo not drawn), the Potency entry in experiment [2] and in experiment [5] was “inactive” each time. Also, the Potency in experiment [6] was 7.94 µM (active).
In the case of `CC(=O)N=c1sc(S(N)(=O)=O)nn1C`, the Potency result in experiment [1], in experiment [3], in experiment [4], in experiment [5] and in experiment [7] was “inactive” in each case. Also, the max activation in experiment [6] was -1.62%.
Consider `CCN(CC)CCOCCOC(=O)C(CC)(CC)c1ccccc1`, for which the Potency result in experiment [1], in experiment [2], in experiment [3] and in experiment [4] was “inactive” throughout. Moreover, the results for the Potency in experiment [5] and in experiment [7] were 10 µM (active) and 15.8 µM (active), respectively. Besides, in experiment [6], the max activation was 2.25%.
For the compound `N[C@H](CC(=O)O)C(=O)O`, the Potency entry in experiment [1], in experiment [3] and in experiment [5] was “inactive” each time. Moreover, the max activation in experiment [6] is 2.19%.
Consider `COCC(=O)Nc1cc(Sc2ccccc2)ccc1N=C(NC(=O)OC)NC(=O)OC`, for which the Potency entry in experiment [1], in experiment [3], in experiment [4], in experiment [5] and in experiment [7] was “inactive” each time. For the same compound, in experiment [6], the max activation was 86.6%.
On to `O=C(/C=C/c1cccc(F)c1)NC1CC1`, for which the Potency entry in experiment [1], in experiment [2], in experiment [3], in experiment [4], in experiment [5] and in experiment [8] was “inactive” throughout. In addition, the Potency in experiment [7] is 10 µM (active).
As for `CCOC(=O)Oc1c(OC)cc(C(=O)O[C@@H]2C[C@@H]3CN4CCc5c([nH]c6cc(OC)ccc56)[C@H]4C[C@@H]3[C@H](C(=O)OC)[C@H]2OC)cc1OC`, the Potency entry in experiment [3] and in experiment [5] was “inactive” in each case. Further, the max activation in experiment [6] was -0.121%.
Turning to `COc1cc2c(cc1OC)[C@@H](c1ccccc1)CN(C)CC2`, the Potency result in experiment [1], in experiment [2], in experiment [3], in experiment [4] and in experiment [5] was “inactive” throughout. Also, the max activation in experiment [6] is 1.99%.
For the compound `CC(C(=O)O)c1ccc(N2Cc3ccccc3C2=O)cc1` (stereo not drawn), the Potency entry in experiment [1], in experiment [3], in experiment [4], in experiment [5], in experiment [8] and in experiment [7] was “inactive” throughout. In experiment [2], the Potency is 0.0596 µM (active).
For `O=C(O)COc1ccc(CCNS(=O)(=O)c2ccccc2)s1`, the Potency entry in experiment [1], in experiment [2], in experiment [3], in experiment [4], in experiment [5] and in experiment [8] was “inactive” each time. Besides, the Potency entry in experiment [7] is “inactive”.
Consider `CC[N+](C)(C)Cc1ccccc1Br`, for which the Potency entry in experiment [1], in experiment [2], in experiment [3], in experiment [4] and in experiment [5] was “inactive” throughout. Also, the max activation in experiment [6] is -1.23%.
Turning to `CCOc1ccc(N=Nc2ccc(N)cc2N)cc1`, the Potency is 21.1 µM (active) in experiment [1], 0.944 µM (active) in experiment [2] and 3.16 µM (active) in experiment [6]. Besides, the Potency entry in experiment [4], in experiment [5] and in experiment [7] was “inactive” in each case.
Turning to `CCC(=O)NCCC1CCc2ccc3c(c21)CCO3` (stereo not drawn), the Potency entry in experiment [1], in experiment [2], in experiment [4] and in experiment [5] was “inactive” throughout. The max activation in experiment [6] is -2.75%. For the same compound, in experiment [7], the Potency was 28.2 µM (active).
On to `Nc1ncnc2c1ncn2CCOCP(=O)(O)O`, for which the Potency entry in experiment [1], in experiment [3], in experiment [5] and in experiment [7] was “inactive” in each case. Moreover, the max activation in experiment [6] was -0.588%.
For `CO[C@H]1C[C@@H]2CC[C@@H](C)[C@@](O)(O2)C(=O)C(=O)N2CCCC[C@H]2C(=O)O[C@H]([C@H](C)C[C@@H]2CC[C@@H](OCCO)[C@H](OC)C2)CC(=O)[C@H](C)/C=C(\C)[C@@H](O)[C@@H](OC)C(=O)[C@H](C)C[C@H](C)/C=C/C=C/C=C/1C`, the Potency in experiment [1] and in experiment [3] was 11.9 µM (active) throughout. Moreover, the Potency entry in experiment [5] was “inactive”. In experiment [6], the max activation was -9.27%.

(Values after PubChem BioAssay (Tox21).)
